The source of these data is PubChem BioAssay (NCI).

Assay [1] can be described thus: NCI Yeast Anticancer Drug Screen. Data for the rad50 strain (AID 155).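 Also: 0% = growth of vehicle-only cultures of the same strain.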 The following applies: S. cerevisiae rad50 strain growth inhibition; at 50.0 µM; hits give high values. A digest of the protocol: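 Genetically altered yeast (DNA repair pathway); compound treatment; growth inhibition vs vehicle ctrl.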
The nature of assay [2]: NCI Yeast Anticancer Drug Screen. Data for the mec2-1 strain (AID 157). The conditions noted are these: S. cerevisiae mec2-1 strain, at 50.0 µM, hits give high values. The gist of the method: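 Growth inhibition is read against vehicle-treated controls after compound exposure of the mec2-1 yeast strain, which is defective in DNA damage repair or cell cycle control.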
Assay [3] in a line: NCI Yeast Anticancer Drug Screen. Data for the sgs1 mgt1 strain (AID 161).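 Also: 0% = growth of cultures given vehicle only.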 The following applies: S. cerevisiae sgs1 mgt1 strain, at 50.0 µM, hits give high values. The gist of the method: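 Yeast cells carrying a defined DNA-repair defect were exposed to test compounds. Growth inhibition was measured relative to vehicle-treated controls.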
Assay [4] can be described thus: NCI Yeast Anticancer Drug Screen. Data for the cln2 rad14 strain (AID 165).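 Also: 0% = growth equal to vehicle treated cultures.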 The following applies: S. cerevisiae cln2 rad14 strain, at 50.0 µM, hits give high values. A digest of the protocol: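 Growth inhibition, relative to vehicle-treated controls, is the read-out. The test organism is a yeast strain with defined genetic alterations, cln2 rad14.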
Assay [5] is described as follows: NCI Yeast Anticancer Drug Screen. Data for the bub3 strain (AID 167). The conditions noted are these: S. cerevisiae bub3 mutant strain, at 50.0 µM, hits give high values. A digest of the protocol: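 Yeast carrying a defined mutation is treated with each compound, and growth is compared with that of vehicle-exposed cells to give inhibition.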
The nature of assay [6]: NCI Yeast Anticancer Drug Screen. Data for the mlh1 rad18 strain (AID 175). The following applies: S. cerevisiae mlh1 rad18 strain growth inhibition; at 50.0 µM; hits give high values. The gist of the method: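 Cells of a genetically altered yeast strain, deficient in DNA damage repair, were treated with compound. Their growth was then compared with that of vehicle-treated cultures to give inhibition.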

This is part of a sample that, as a whole, favours compounds with a hit. Of some 79,000 tested, about 15% had one in any assay. Values without a mark were called inactive. Activity calls are given as the source filed them. Rule as the data show it: active = growth inhibition above about 70%; inactive = the rest.

`C[C@H]1C(=O)O[C@@H]2CCN3CC=C(COC(=O)[C@](C)(O)[C@@]1(C)O)[C@H]23`: the growth inhibition in assay [1] is -4.7%; in assay [2], -4.2%; in assay [3], 11.9%; in assay [4], -2.85%; in assay [5], -9.6%; in assay [6], -44.1%.

On to `CC(C)OC(=S)S.[Cu+2]`, for which the growth inhibition in assay [1] was -7%; in assay [2] it was -6.7%; in assay [3] it was -2.4%; in assay [4] it was -31.6%; in assay [5], -15.2%; in assay [6] it was 2.4%.

As for `CCCCCCCCCCNP(=S)(NCCCCCCCCCC)c1ccccc1`, the growth inhibition is 26.8% in assay [1]; 4.7% in assay [2]; 27.9% in assay [3]; -19.8% in assay [4]; -14.8% in assay [5]; 2.6% in assay [6].

Consider `CCN(CCCl)CCCCCNc1c2ccccc2nc2ccc(OC)cc12`, for which the growth inhibition in assay [1] was 84.5% (active); in assay [2] it was 84.5% (active); in assay [3], 83% (active); in assay [4], 84.3% (active); in assay [5], 78.8% (active); in assay [6], 76% (active).

In the case of `C/C=C(\C)C(=O)OC1CCN2CC=C(COC(=O)C(O)(C(C)O)C(C)(C)O)C12` (stereo unspecified), the growth inhibition in assay [1] was 12.3%; in assay [2], 2.3%; in assay [3], 2.5%; in assay [4] it was 4.85%; in assay [5], 6.25%; in assay [6], -0.55%.

As to `CC(C)SP(=S)(SC(C)C)SC(C)C`, the growth inhibition was 8% in assay [1]; -10.1% in assay [2]; 8.3% in assay [3]; -20.4% in assay [4]; 4.15% in assay [5]; 17.1% in assay [6].

In the case of `CCC(CC)(COC(=O)C(O)(c1ccccc1)c1ccccc1)C[N+](C)(C)C`, the growth inhibition is -4.45% in assay [1]; -2.85% in assay [2]; 1% in assay [3]; -24.9% in assay [4]; 0.5% in assay [5]; -12.7% in assay [6].

For `NC(=O)NNC(=O)C(Cl)(Cl)Cl`, the growth inhibition in assay [1] was -0.45%; in assay [2] it was -8.55%; in assay [3] it was 5.6%; in assay [4] it was -63.3%; in assay [5] it was -4.65%; in assay [6], -14.2%.

As for `CN(Cc1cnc2nc(N)nc(N)c2n1)c1ccc(C(=O)NC(CCC(=O)NC(CC(P(=O)(O)O)P(=O)(O)O)C(=O)O)C(=O)O)cc1` (stereo unspecified), the growth inhibition was -19.6% in assay [1]; -14.6% in assay [2]; -8.05% in assay [3]; 16.6% in assay [4]; 5.75% in assay [5]; -21.9% in assay [6].

For `CC(=O)O[C@H]1C(=O)[C@@]2(C)C(C(OC(=O)c3ccccc3)[C@]3(O)C[C@H](OC(=O)C(OC(=O)CCCC(=O)NCCCN(C)C)C(NC(=O)c4ccccc4)c4ccccc4)C(C)=C1C3(C)C)C1(OC(C)=O)COC1C[C@@H]2O` (stereo partly specified), the growth inhibition in assay [1] was -1.1%; in assay [2], -0.35%; in assay [3], 3.8%; in assay [4] it was -10.3%; in assay [5], -0.95%; in assay [6], 7.35%.

As for `CCCCCCNC(=O)CCl`, the growth inhibition was 6.5% in assay [1]; -9.85% in assay [2]; 15.3% in assay [3]; -14.6% in assay [4]; 7.45% in assay [5]; -9.15% in assay [6].

For `NP(=S)(Oc1ccc(Cl)cc1)Oc1ccc(Cl)cc1`, the growth inhibition is 96.8% (active) in assay [1]; 65.1% in assay [2]; 97.7% (active) in assay [3]; 60.7% in assay [4]; 49.3% in assay [5]; 91.5% (active) in assay [6].

For `CO[C](=[W])c1ccccc1.[C-]#[O+].[C-]#[O+].[C-]#[O+].[C-]#[O+].[C-]#[O+]`, the growth inhibition in assay [1] is 12.2%; in assay [2], -0.6%; in assay [3] it was -2.3%; in assay [4], 1.55%; in assay [5], 1.05%; in assay [6], -4.1%.

On to `CCOc1ccc(OCC)c(C(O)C(C)NC(C)C)c1` (stereo unspecified), for which the growth inhibition is -0.55% in assay [1]; 9.1% in assay [2]; 6% in assay [3]; 0.1% in assay [4]; -3.6% in assay [5]; -10.2% in assay [6].

As for `CCCOCC(O)C[As](=O)(O)c1cccc(Cl)c1` (stereo unspecified), the growth inhibition in assay [1] was 2.35%; in assay [2], 3.55%; in assay [3], 0.3%; in assay [4] it was -4.4%; in assay [5], 10.2%; in assay [6], -5.55%.

Consider `COc1ccc(NC(=O)/C(=N/NC(N)=S)C2C(=O)NC(=S)NC2=O)c(OC)c1`, for which the growth inhibition in assay [1] was -17.4%; in assay [2], -4%; in assay [3], -4.55%; in assay [4] it was -21.9%; in assay [5] it was -8.9%; in assay [6], -25%.

For the molecule `O=C(O)CC(S)C(=O)O` (stereo unspecified), the growth inhibition in assay [1] is -19.1%; in assay [2], 10.4%; in assay [3] it was -3.7%; in assay [4], -38.3%; in assay [5], -9.85%; in assay [6], 14.6%.

As for `O=C1C=CC=C[C@@H]2C(C3OCCO3)CC[C@H]12.[C-]#[O+].[C-]#[O+].[C-]#[O+].[Fe]` (stereo partly specified), the growth inhibition in assay [1] is 4.3%; in assay [2], 14.8%; in assay [3] it was -7.3%; in assay [4], 23.1%; in assay [5], 7.5%; in assay [6] it was 4.75%.

As to `C=CC[NH-].C=CC[NH-].CC(=O)CC(C)=O.CC(=O)CC(C)=O.[Ni+2]`, the growth inhibition is -2.65% in assay [1]; -6.75% in assay [2]; -7.4% in assay [3]; -9.35% in assay [4]; -1.1% in assay [5]; -3.35% in assay [6].

Regarding `COc1ccc2c3c1OC1C(Oc4nnnn4-c4ccccc4)C=CC4C(C2)N(C)CCC341` (stereo unspecified), the growth inhibition in assay [1] was 39.2%; in assay [2], 5.55%; in assay [3] it was 13.5%; in assay [4], 21.6%; in assay [5] it was -5.75%; in assay [6], 12.5%.

For `Nc1ccc(/C=C/C(=O)Nc2ccc(S(=O)(=O)F)cc2)cc1`, the growth inhibition in assay [1] was 22.4%; in assay [2], 96.2% (active); in assay [3] it was 21.1%; in assay [4], 40.1%; in assay [5], 99% (active); in assay [6], 95.5% (active).
